Hits are enriched below; roughly 1.7% of the tested compounds scored in any of these assays.
HUVEC tox IL1B: HUVEC cytotoxicity counter-screen, IL-1B stimulated; HUVEC cell count loss, Hoechst imaging; cell count reduction, % at 2 µM; 94,000 tested, 0.41% active; AID 845;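 active = cell count reduction more than 3 SD above the screen-wide mean, cut at about 70% in these data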;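 note: normalized per plate to untreated control cells as the no-loss baseline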
NFkB transloc pot: enhances IL-1B driven NFkB nuclear translocation; AID 819; HUVEC IL-1B NFkB p65 nuclear translocation imaging; activation, % at 2 µM; 94,000 tested, 0.3% active;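 active = activation above 40%, about the mean plus 3 SD, also judged a hit on visual image review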;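 note: percent activation is computed from the nuclear over cytoplasmic p65 intensity ratio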
VCAM1 TNFa inh: reduces TNF alpha induced VCAM1 expression in HUVEC; HUVEC TNFa-induced VCAM-1 immunofluorescence, high-content imaging; AID 802; 95,000 tested, 0.48% active; inhibition, % at 2 µM;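 active = inhibition above the batch mean plus 3 SD, with images confirmed as a hit by eye, cut at about 37% in these data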;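 note: 0% = TNF-stimulated DMSO wells and 100% = unstimulated control wells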
E-sel TNF inh: TNF alpha driven E-selectin expression inhibition. 120,000 tested, 0.71% active. HUVEC TNFa-induced E-selectin immunofluorescence, high content. inhibition, % at 2 µM;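 active = inhibition above the batch mean plus 3 SD, and confirmed as a hit on visual image review, cut at about 43% in these data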;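 note: 0% = TNF-stimulated DMSO wells and 100% = unstimulated control wells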
TNFa cytotox: toxic to HUVEC cells under TNF alpha stimulation; HUVEC TNFalpha-stimulated, Hoechst cell count, imaging; cell count reduction, % at 2 µM; 93,000 tested, 0.17% active;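 active = cell count reduction exceeding the screen mean by over 5 SD, scaled to untreated wells per plate, cut at about 78% in these data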;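 note: cells counted after 24 h of TNF alpha exposure following the 1 h pretreatment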
NFkB transloc inh: blocks IL-1B driven NFkB nuclear translocation in HUVEC cells; inhibition, % at 2 µM; AID 796; 94,000 tested, 0.43% active; HUVEC IL-1B NFkB p65 nuclear translocation imaging;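 active = inhibition above about 30% together with a positive call from visual inspection of the well image, limit read from the data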;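 note: nuclear over cytoplasmic p65 intensity ratio measured by imaging; 0% = IL-1B stimulated DMSO wells and 100% = unstimulated DMSO wells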
* hit, by the source's call; / = no result shown.

SMILES | HUVEC tox IL1B | NFkB transloc pot | VCAM1 TNFa inh | E-sel TNF inh | TNFa cytotox | NFkB transloc inh
Cn1nc(C(=O)NCC2CCCO2)c2ccccc2c1=O (stereo not drawn) | 3 | 16 | 95* | 6 | 84* | -16
COc1ccc(CC(=O)N2CCN(C(=O)Cc3ccc(OC)cc3)CC2)cc1 | -8 | -6 | 6 | -32 | -2 | 6
O=C(Cc1ccccc1[N+](=O)[O-])N1CCc2ccccc2C1 | / | / | / | 13 | / | /
COC(=O)N/N=C\c1ccc(-c2cc(Cl)c(Cl)cc2Cl)o1 | / | / | / | 7 | / | /
N#CC(C#N)=C1C=CC=CN1/C(=C\c1ccccc1Cl)C(=O)c1ccccc1 | / | / | / | 69* | / | /
CCn1c2ccccc2c2cc(NC(=O)CSc3nccc(=O)[nH]3)ccc21 | / | / | / | -19 | / | /
O=C(Nc1ccccc1)c1ccn[nH]1 | 19 | -31 | -12 | 8 | -7 | 31*
Cc1cc(N2C(=O)C3C4CC(C(Br)C4Br)C3C2=O)no1 (stereo not drawn) | / | / | / | 1 | / | /
Clc1ccc(OCCCCSc2ncccn2)cc1 | -10 | 1 | -23 | 10 | -11 | -1
O=C(/C=C/c1ccncc1)c1ccc(NC(=O)c2ccccc2F)cc1 | / | / | / | 15 | / | /
CCCc1nn(C)c(C(=O)Nc2ccccc2)c1Cl | / | / | / | 4 | / | /
O=C(c1ccccc1F)N1CCN(c2ccccc2F)CC1 | / | / | / | 91* | / | /
COc1ccc(C2=Nn3c(nnc3-c3ccccc3OC)SC2)cc1OC | -90 | -29 | 48* | -24 | 55 | 29
C=C1C(=O)[C@@]23[C@H](O)C[C@@H]4C(C)(C)CC[C@H](O)[C@@]4(C)[C@@H]2CC[C@@H]1[C@H]3O | / | / | / | 58* | / | /
COc1ccc(-n2nc(C(C)=O)c(=O)[nH]c2=O)cc1 | / | / | / | 41 | / | /
O=C(Nc1ccc2c(c1)OCO2)C1CC(c2ccc(F)cc2)=NO1 (stereo not drawn) | 1 | -4 | 9 | 26 | -1 | 4
COc1ccccc1-n1cnc2cc(NCc3ccco3)ccc21 | -11 | -12 | 40* | -17 | 19 | 12
N#CCSc1nc2c(c(=O)n1Cc1ccco1)C1(CCCC1)Cc1ccccc1-2 | -37 | -8 | 0 | / | -12 | 8
CCNc1nc(C)nc2c1oc1ccccc12 | -13 | -21 | 52 | / | 92* | 21
O=C(N/N=C/c1ccc(C(F)(F)F)cc1)c1ccc(O)cc1 | / | / | / | 78* | / | /
COc1ccc(-c2csc3ncnc(Oc4cccc5ccc(C)nc45)c23)cc1 | / | / | / | 89* | / | /
CC(NCc1ccc2c(c1)OCO2)C(=O)NC1CCCc2ccccc21 (stereo not drawn) | -8 | -10 | / | 1 | 95* | 10
CC(=O)NCCc1nc2ccccc2[nH]1 | 4 | -6 | 8 | / | -11 | 6
Cc1ccc(C(=O)O/N=C2\CCCc3ccccc32)cc1 | 8 | 1 | 16 | 33 | -9 | -1
CC(=O)N1CCc2cc(S(=O)(=O)CCC(=O)N3CCN(C(=O)c4ccco4)CC3)ccc21 | 86* | 6 | 12 | -22 | 3 | -6
SMILES | HUVEC tox IL1B | NFkB transloc pot | VCAM1 TNFa inh | E-sel TNF inh | TNFa cytotox | NFkB transloc inh
CC(=O)c1cccc(NC(=O)NCc2cccnc2)c1 | -61 | 7 | -36 | 100* | -19 | -8
c1csc(C(c2nnnn2C2CCCC2)N2CCCC3(CCCCC3)C2)c1 (stereo not drawn) | 2 | -7 | 13 | 57* | -3 | 7
Cc1cc(S(=O)(=O)N2CCN(c3ccccc3O)CC2)c(C)s1 | -2 | -8 | 15 | 57* | -13 | 8
CCOc1c(C)cc2[nH]c(CCC(=O)O)nc2c1C | / | / | / | 96* | / | /
Cc1ccc(NC(=O)Cn2cnc3sc(C(=O)NCCN(C)C)c(C)c3c2=O)cc1Cl | / | / | 9 | 50* | -1 | /
COn1c2c(c3c4no[n+]([O-])c4ccc31)CCCC2 | 8 | 12 | 5 | -1 | 5 | -12
CCNc1nc(NCC)n2c(SCc3ccc(F)cc3)nnc2n1 | 2 | 1 | 91* | 10 | 88* | -1
O=c1cc(CSc2ccccn2)c2ccccc2[nH]1 | -2 | 0 | 12 | 4 | -44 | 0
CC(=O)Nc1ccc(C(=O)N/N=C/c2ccc(F)cc2)cc1 | / | / | / | -6 | / | /
O=C(/C=C/c1cc([N+](=O)[O-])ccc1OC(F)F)Nc1cccc(OC(F)F)c1 | / | / | / | 2 | / | /
CCOC(=O)c1[nH]c(C)c(C(=O)OCC)c1C | 41 | -5 | -9 | / | 2 | 5
COc1ccc2c(c1)CCc1c(C(=O)N3CC4(C)CC3CC(C)(C)C4)noc1-2 (stereo not drawn) | -58 | 6 | 91* | 17 | 8 | -6
FC(F)(F)c1ccc(Oc2ccc3ccccc3c2Br)nc1 | / | / | / | 16 | / | /
COc1cccc([C@@H]2Oc3ccc(OC)cc3C(=O)[C@H]2OC(=O)NCc2ccc3c(c2)OCO3)c1 | / | / | / | -14 | / | /
CCOC(=O)c1c(NC(=O)CSc2nnc(-c3ccncc3)n2Cc2ccco2)sc(C(C)=O)c1C | 1 | -38 | 2 | -8 | -5 | 38*
CC(=O)N1CCN(CC(=O)Nc2c(Cl)ccc(C)c2Cl)CC1 | / | / | / | -7 | / | /
CC(C)(C)OC(=O)N[C@@H](Cc1ccccc1)c1nnc(SCC(=O)O)o1 | -11 | 2 | -14 | / | -40 | -2
CC(C)C(C(=O)O)N1CCS(=O)(=O)CC1 (stereo not drawn) | / | / | / | 80* | / | /
Cc1ccc(-n2nc3ccc(NC(=O)c4ccc5c(c4)OCO5)cc3n2)cc1 | -10 | 9 | 22 | 13 | -1 | -9
Cc1ccnc(N/C=C(/NC(=O)c2ccccc2)C(=O)N/N=C\c2ccc(F)cc2)n1 | 78* | -56 | 14 | / | -12 | 56*
NC(=O)C1CCN(CC(=O)Nc2cccc(C(=O)Nc3cccc(C(F)(F)F)c3)c2)CC1 | / | / | / | -21 | / | /
C=CCN(CC=C)C(=O)Nc1cc(Cl)ccc1OC | 19 | 6 | 0 | 53* | 8 | -6
CCC1CCC2(CC1)NC(=O)N(CC(=O)c1c(C)[nH]c3ccccc13)C2=O (stereo not drawn) | / | / | / | 36 | / | /
O=C1CC(c2ccccc2)n2nc(NC(=O)C3CCCO3)nc2N1 (stereo not drawn) | 2 | 12 | 11 | 45* | -11 | -12
CN1CCN(c2ccc([N+](=O)[O-])cc2/C=N/NC(=O)c2ccc(F)cc2)CC1 | 12 | -30 | -10 | -2 | 4 | 30*
CSc1ccc(S(=O)(=O)Nc2ccc3c4c(cccc24)CC3)cc1 | 22 | -9 | 44* | 26 | 18 | 9
Cc1ccc(N2C(=O)C3C4C=CC(CNC(=S)Nc5ccc(Cl)cc5)(O4)C3C2=O)cc1 (stereo not drawn) | / | / | / | 6 | / | /

Assay outcomes from PubChem.
